# Source: the supplement of paper PMC3334620
# The full ranking holds about 33,000 sequences; the median of “E-score (-0.5 to 0.5)” is about -0.053, and the highest 2% start at about 0.37. Many of the other results were omitted from the sample, so the highest values are more common in it than they were.
# Target: Hap1 (UniProt P0CE41)
# Experiment: PBM E-score (8-mer binding enrichment) (E-score (-0.5 to 0.5)); higher = stronger / more preferred TF binding
# Settings: protein concentration: 200 nM; construct: GST-DNA-binding domain
# Procedure, shortened: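 Masliner-normalised scans of fluorescent anti-GST signal were the basis for scoring. That signal came from GST-tagged yeast transcription factors applied at about 100-200 nM to double-stranded universal all-10-mer Agilent arrays on fresh or once-stripped slides. Each ungapped eight-base word, pooled with its reverse complement, received an E-score from the Universal PBM Analysis Suite.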
# Chain of UniProt P0CE41 (P0CE41 whole entry): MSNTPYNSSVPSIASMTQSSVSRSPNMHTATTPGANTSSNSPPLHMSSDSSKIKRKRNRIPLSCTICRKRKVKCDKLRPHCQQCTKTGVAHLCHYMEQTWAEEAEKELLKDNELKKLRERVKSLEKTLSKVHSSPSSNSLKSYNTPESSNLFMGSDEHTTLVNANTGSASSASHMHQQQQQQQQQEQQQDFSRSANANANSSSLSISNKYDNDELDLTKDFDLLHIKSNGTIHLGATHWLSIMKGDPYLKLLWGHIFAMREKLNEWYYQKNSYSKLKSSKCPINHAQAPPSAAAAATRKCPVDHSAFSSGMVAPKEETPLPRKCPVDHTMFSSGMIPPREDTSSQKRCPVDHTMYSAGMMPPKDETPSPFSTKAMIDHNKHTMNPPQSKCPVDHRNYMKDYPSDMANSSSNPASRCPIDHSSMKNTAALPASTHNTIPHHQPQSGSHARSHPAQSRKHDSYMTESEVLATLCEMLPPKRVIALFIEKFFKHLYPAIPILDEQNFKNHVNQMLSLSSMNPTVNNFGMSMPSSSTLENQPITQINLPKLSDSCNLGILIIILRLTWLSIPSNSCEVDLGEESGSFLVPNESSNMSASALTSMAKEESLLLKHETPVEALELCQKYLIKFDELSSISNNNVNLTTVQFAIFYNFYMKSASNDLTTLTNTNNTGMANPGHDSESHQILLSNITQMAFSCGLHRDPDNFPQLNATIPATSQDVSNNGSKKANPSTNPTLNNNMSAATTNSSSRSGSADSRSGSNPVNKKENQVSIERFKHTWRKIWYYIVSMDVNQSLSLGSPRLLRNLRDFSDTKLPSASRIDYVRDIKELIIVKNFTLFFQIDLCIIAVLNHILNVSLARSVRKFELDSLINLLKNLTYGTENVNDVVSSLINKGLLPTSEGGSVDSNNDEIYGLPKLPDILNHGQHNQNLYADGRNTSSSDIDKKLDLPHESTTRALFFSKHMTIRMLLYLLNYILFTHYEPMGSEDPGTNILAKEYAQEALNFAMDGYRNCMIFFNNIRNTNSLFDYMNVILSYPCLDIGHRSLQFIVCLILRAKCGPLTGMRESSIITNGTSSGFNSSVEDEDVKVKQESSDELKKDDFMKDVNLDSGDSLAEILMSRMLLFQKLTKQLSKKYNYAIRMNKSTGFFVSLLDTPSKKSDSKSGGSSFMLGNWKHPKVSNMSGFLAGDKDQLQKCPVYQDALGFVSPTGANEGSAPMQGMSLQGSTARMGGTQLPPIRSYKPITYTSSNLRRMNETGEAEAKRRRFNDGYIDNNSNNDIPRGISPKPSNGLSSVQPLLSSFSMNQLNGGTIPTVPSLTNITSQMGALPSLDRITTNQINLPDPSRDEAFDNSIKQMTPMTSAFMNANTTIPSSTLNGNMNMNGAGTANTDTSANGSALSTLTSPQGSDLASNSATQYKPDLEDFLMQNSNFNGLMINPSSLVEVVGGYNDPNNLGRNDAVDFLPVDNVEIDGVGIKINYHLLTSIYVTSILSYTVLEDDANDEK
row,Sequence,PBM E-score
1,AGCGGACC,0.257
2,ATTCTCCA,-0.157
3,GCGGTATA,0.0943
4,AACACCGA,0.446
5,CACTCCGG,0.302
6,ACGTCCTG,-0.211
7,TAACGGAA,0.375
8,CATGGTGG,-0.137
9,TACCGCAA,0.08
10,CCGGTTCA,0.267
11,CGGACTAA,0.411
12,ATGTCCTG,0.00518
13,AAGTTTAT,0.145
14,ATTATCCA,-0.0526
15,ATCACGGC,0.134
16,CCGGATTA,0.383
17,CGGCTGTC,0.175
18,CTTCCGAA,0.324
19,TATTCCGA,0.357
20,AGCCGGAC,0.409
21,AGCGGTAA,0.247
22,GGAGATAC,0.438
23,CTATCGAA,-0.177
24,ACTCGGAC,0.385

row,Sequence,PBM E-score
1,ATAACGGC,0.355
2,AGAAGGAG,-0.248
3,ACCGGATG,0.329
4,GCCGGACA,0.423
5,GCGATACC,0.192
6,ACTTGAGA,-0.185
7,CCGACCGA,0.422
8,AGGGCCCG,0.106
9,AAACTCCG,0.456
10,ATCTCTAC,-0.223
11,TACGCCGA,0.301
12,AGTAGCAG,-0.173
13,ACTCCCCG,0.283
14,GAAACGGA,0.277
15,AATCCCCG,0.403
16,CCGGGCTC,0.243
17,TATCCTGA,-0.0806
18,GCGCAAAA,-0.00131
19,CGGATTTA,0.489
20,CCGATGTC,0.295
21,GTTTCGAA,-0.219
22,GGGGCGTA,0.00742
23,CTCAGTTC,-0.241
24,CCCGAAAA,0.426

row,Sequence,PBM E-score
1,GCATTAGA,-0.112
2,ACTAGGCG,-0.0773
3,CAAGCCGG,0.292
4,GCCAGGAA,-0.262
5,CTATTTCC,0.397
6,AGGGGCGG,0.235
7,AACGTCCC,-0.179
8,AGTGGACG,0.0359
9,GCTACGCC,-0.0393
10,CATATCGA,0.0363
11,CGTTCCAG,-0.157
12,ACCGGCCC,0.329
13,ATCGGGGA,0.386
14,TGCCGGAA,0.365
15,CAGGACAG,-0.195
16,ATACTGAG,-0.143
17,GAATCGAA,-0.142
18,CTATTTTC,0.0335
19,CCGGAACA,0.376
20,GCTCCGGA,0.444
21,GCGATACA,0.0344
22,ATCAAGCG,0.0373
23,GCCTGAAC,-0.0686
24,ATCCCGGA,0.36

row,Sequence,PBM E-score
1,ATGTTAGA,-0.336
2,GGTGTTAC,0.0592
3,ACCTCTCG,-0.0768
4,GACGCACC,-0.118
5,CCGGATAC,0.323
6,AACTCTGG,-0.202
7,CCCTCGGC,0.268
8,GGTAGAAC,-0.243
9,GTCTCGGA,0.358
10,CCCTACTC,-0.0316
11,CGGGGTTC,0.211
12,GCCGATAA,0.449
13,AGCATATG,-0.278
14,AACGGATA,0.398
15,CGCGGAGA,0.397
16,ACATCCGC,0.347
17,GCACAGAC,0.0195
18,CCTCCGTC,0.113
19,TCCGGAAA,0.445
20,GGCTGCTA,-0.0615
21,CGGACGTA,0.443
22,CTGCACTA,0.0173
23,GCGGACGC,0.0721
24,GACTCGGA,0.405

row,Sequence,PBM E-score
1,CAAGTCCG,0.39
2,CCGGCCTA,0.288
3,CAACTGTA,-0.234
4,AGCCGAAA,0.329
5,GTACCGTA,0.0486
6,ACGGCCCA,0.141
7,AGAGTAAT,0.076
8,ATACGTCA,0.0245
9,AGCTACTG,-0.00261
10,CGGTGTTC,0.235
11,AGAATTCT,0.108
12,AAACGGGA,0.217
13,CATGCAGC,-0.164
14,AGACCGGC,0.235
15,AGTGCTAA,0.0956
16,AAGAACTT,-0.101
17,AACCGAGG,0.148
18,CCGTCCGA,0.399
19,CTTGCCGA,0.0417
20,AGGTACGG,0.0524
21,AGATGGCT,-0.0974
22,AATCCGGC,0.37
23,CGGCAGGA,0.175
24,AGATATCC,0.192

row,Sequence,PBM E-score
1,CGGCGGTA,0.428
2,AATACCGT,0.252
3,CTGGTGAC,-0.288
4,CATTTCCG,0.352
5,ACCATAGT,-0.0861
6,GTCGCGTA,-0.051
7,ACAAAAGC,0.0095
8,GCGAAAGC,0.0298
9,ATCGGTAA,0.31
10,TGCGAAAA,-0.00129
11,CATCGGCA,0.266
12,ATCGGGTG,0.37
13,AGGAATGC,-0.253
14,TTCCGCAA,0.263
15,CCTCCGAA,0.334
16,GGTCGGAC,0.342
17,CTCTGGCA,-0.217
18,CCGGGTTA,0.37
19,AATCGGAC,0.345
20,ATGCGCTA,-0.0961
21,CCGACCGC,0.181
22,CCGATTCG,0.347
23,CCACCGGA,0.432
24,CACGATAA,0.087

row,Sequence,PBM E-score
1,CGGGGGAA,0.354
2,CAGTAGAA,-0.229
3,CGCCCGGC,0.335
4,AGAGCCGG,0.263
5,AATGGTCA,-0.179
6,GGATATAC,0.319
7,GAAACGTA,-0.151
8,AGTTTGAG,-0.0293
9,GAAAAGTA,-0.0758
10,CCGGGCGA,0.376
11,ACGTCCAA,-0.0855
12,AAATTGAG,-0.0939
13,GAACATGA,-0.0648
14,CGTCCGTA,0.309
15,AATCTCCC,0.00843
16,ATTTCTGG,-0.13
17,CGGAGTTC,0.394
18,CGGATCTA,0.404
19,GCCCGAAC,0.298
20,ACACCCGA,0.305
21,AGGTCCGC,0.33
22,GGAGTTAC,0.393
23,AATCCCAT,-0.107
24,CCCGACCC,0.167

row,Sequence,PBM E-score
1,CCCTCCGG,0.331
2,CAGCCGGC,0.331
3,TGTCGAAA,-0.229
4,CCGGATAA,0.435
5,AGTATGCC,0.0174
6,CGTGCGAC,-0.0831
7,CCGGGGAA,0.372
8,GCCCGACA,0.255
9,GGGACTTA,0.0397
10,AAAGGCAT,-0.125
11,CTCTCGAA,-0.332
12,CTCTCATC,-0.159
13,CCCCTTAC,-0.132
14,GAGCTGCA,-0.00591
15,ATCAGAGC,-0.0942
16,CTCCCCGC,0.204
17,ACCCGTAC,0.0493
18,GACCACTC,0.0772
19,ATCCTCGA,-0.107
20,CGGACCAC,0.279
21,CATCCGAA,0.368
22,CCCTCACG,-0.262
23,GTCCGAAA,0.421
24,AGCACTAT,-0.257

row,Sequence,PBM E-score
1,AAGGCCGT,0.212
2,GATCAAAC,-0.0316
3,AATCTCCT,0.0543
4,TACCTCCA,-0.176
5,GGCATACC,0.107
6,CCGGGGCG,0.322
7,GTTCCGGA,0.383
8,AATTCGAG,-0.267
9,TCCCGGCA,0.277
10,CACTCCGA,0.212
11,CGACCGTA,0.0335
12,CCGGCCCG,0.434
13,AGGTCCAG,-0.0779
14,GGCGATAA,0.392
15,GCTCGGCC,0.375
16,TAGCCTAA,-0.158
17,GCAACCCC,0.0182
18,TAAAAGGA,-0.0643
19,AGCCCTTA,-0.128
20,CCTCGGGC,0.31
21,CTTGGACA,-0.0486
22,GATGGTGC,-0.29
23,CGCGGCAG,0.1
24,ACATTGGA,-0.0771

row,Sequence,PBM E-score
1,CCTCGGCC,0.346
2,GCCGAACA,0.233
3,AAGTCCAG,-0.056
4,ACGTCTGG,-0.202
5,AAACCCGG,0.454
6,CGGAAGCC,0.199
7,CCCGGATA,0.325
8,ATCGGGCA,0.238
9,GGCAAATA,0.2
10,CTTGCTCA,-0.129
11,TACGCCTA,-0.258
12,CCTGAGCA,-0.151
13,ATAAGCCG,0.3
14,ATGTGCCA,-0.302
15,CCCCGGGG,0.388
16,TACCATGA,-0.347
17,ACCGGACG,0.421
18,CCGCTCAA,0.0207
19,GGGTATGA,0.0413
20,CTCCGCAG,0.216
21,ATCCGGTG,0.411
22,ACCTCGGC,0.377
